HT1080 IDH1KD tx: qHTS for induction of synthetic lethality in tumor cells producing 2HG: qHTS for the HT-1080-IDH1KD cell line; hit rate 2% among 360,000; HT-1080 IDH1 knockdown viability, ATP luminescence, 48 h; Potency, µM (top dose mostly 46.1 µM), inactives show at the top dose activity, negative = toxicity, most hits filed as cytotoxic; AID 686971, 2013;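 further: potency means the concentration at half of the fitted maximal effect; 0% = DMSO wells and -100% = cell-free medium wells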
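Luminescent ATP read-out (CellTiter-Glo, 10 min at room temperature) after 48 h compound exposure at 37 °C gave viability of IDH1-knockdown HT-1080 cells. Activity was normalised to DMSO and cell-free wells, then fitted as concentration-response curves.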
DT40 TDP1 no CPT: qHTS for Inhibitors of human tyrosyl-DNA phosphodiesterase 1 (TDP1): qHTS in cells in absence of CPT. DT40 Tdp1-/- hTDP1 cells, no CPT, ATP luminescence, 48 h. Potency, µM (series often up to 46.2 µM), without a hit: at the highest dose activity change, negative = growth inhibition, most hits filed as inhibitors. hit rate 15% among 420,000. AID 686978, 2013; further: potency means the concentration at half of the fitted maximal effect; nearly all actives have a fitted effect of over 55% in size
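DT40 Tdp1-/-;hTDP1 cells, no CPT (DMSO vehicle only), 400 cells/well; compounds pin-transferred; ≥48 hr, 37 °C; CellTiter-Glo 30 min RT dark, luminescence read.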
HT1080-NT tox: qHTS for induction of synthetic lethality in tumor cells producing 2HG: qHTS for the HT-1080-NT fibrosarcoma cell line | HT-1080-NT fibrosarcoma viability, CellTiter-Glo ATP luminescence, 48 h | Potency, µM (doses to about 46.1 µM), for the others: at the top dose activity, negative = less viability, actives largely listed as cytotoxic | hit rate 1.6% among 360,000 | AID 686970, 2013;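 further: NT is the 2HG producing partner of a matched IDH1 knockdown line; potency means the concentration at half of the fitted maximal effect; 0% = DMSO-treated cells and -100% = media-only wells without cells; nearly all actives have a fitted effect of over 55% in size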
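Viability of the 2HG-overproducing fibrosarcoma line after 48 hours of compound exposure at 37 degrees C was determined by luminescence with CellTiter-Glo, and concentration-effect curves were then fitted and categorized.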
DT40 TDP1 CPT: qHTS for Inhibitors of human tyrosyl-DNA phosphodiesterase 1 (TDP1): qHTS in cells in presence of CPT; chicken DT40 Tdp1-/-;hTDP1 cells + 20 nM CPT, ATP luminescence, 48 h; Potency, µM (series often up to 46.2 µM), without a hit: at the top dose activity change, negative = growth inhibition, hits mostly inhibitors; hit rate 12% among 420,000; further: potency means the concentration at half of the fitted maximal effect; nearly all actives have a fitted effect of over 55% in size
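Cell growth measured by CellTiter-Glo luminescence after a minimum 48 h, 37 C compound exposure with 20 nM CPT in Tdp1-knockout DT40 cells stably expressing hTDP1, seeded 400/well; qHTS titration format.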
IL1B secr inh: qHTS for Inhibitors of Inflammasome Signaling: IL-1-beta AlphaLISA Primary Screen; THP-1 LPS/ATP IL-1B secretion, AlphaLISA, 16 h; hits give low values; activity change, % at 57.5 µM; hit rate 4.7% among 360,000; in the data active means activity change below about -50%; inconclusive means mostly about -30% to -49%
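THP-1 cells pretreated 1 hr with compounds (up to 57.5 uM final), then stimulated with LPS (250 ng/mL final) plus ATP (1.25 mM final); secreted IL-1B measured by AlphaLISA after 16 hr, decreased signal indicating inhibition.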
The depositor's hits bear a star; ? = inconclusive; nt = no result shown; ! = not active in a repeat. Compounds with a hit are over-represented: about 19% of the library has one in this group of screens. Unless noted, the call rests on the fitted dose curve; in most records, active means well fitted curve in the direction sought with a large enough effect; inconclusive means small, poorly fitted or top-dose-only effect, or another doubt; inactive means no such curve, though single readings can be large; an effect the other way counts as inactive or inconclusive. Unless noted, on the % scale 0 is the no-effect control and ±100 the full control effect.

SMILES | HT1080 IDH1KD tx | DT40 TDP1 no CPT | HT1080-NT tox | DT40 TDP1 CPT | IL1B secr inh
Cc1cc(C)n(-c2nc(NCCN(C)C)c3c4c(sc3n2)COC(C)(C)C4)n1 | ? | 23µM* | 18µM* | ? | nt
O=C(Cc1cccs1)NCc1cc(Cl)cc(Cl)c1 | -4% | -5% | -6% | -2% | ?
CN(C)S(=O)(=O)c1ccc(NC(=O)CN2C(=O)NC3(CCCC3)C2=O)cc1 | 17% | -10% | 22% | -11% | 10
CO[C@H]1CN(C)C(=O)c2cc(NC(=O)C3CCCC3)ccc2OC[C@@H](C)NC[C@H]1C | 8% | 2% | 18% | 17% | -18
C#CCOCCOCCOCCNc1nc(N2CCN(C(=O)[C@H]([C@@H](C)CC)n3cc([C@@H](N)CC(C)C)nn3)CC2)nc(N2CCN(C(=O)[C@H](Cc3cc4ccccc4[nH]3)n3cc([C@@H](N)Cc4ccc(O)cc4)nn3)CC2)n1 | -6% | ? | -21% | ? | -57*
COc1ccc(C(=O)NCCCNC(=O)c2cccnc2)cc1Br | 10µM* | -8% | ? | ? | 10
Oc1ccccc1C1Nc2cccc3cccc(c23)N1 | 2% | ? | 0% | ? | 10
Cc1cc(-c2cccc([N+](=O)[O-])c2)nc2ccccc12 | 2% | -11% | -2% | 15% | 10
CCC(=O)Nc1ccc(C(=O)NNC(=O)Cc2ccccc2)cc1 | -1% | -11% | 1% | 3% | -19
CC(=O)Nc1ccc(Oc2ccc([N+](=O)[O-])cc2Cl)cc1 | -30% | ? | -21% | 10µM* | -73*
COc1ccc(-c2cc(C(=O)N3CCCCCC3)c3ccccc3n2)c(OC)c1 | -12% | 12µM* | 2% | ? | ?
CCc1nc2ccccc2n1CCCCOc1ccccc1C | nt | 26µM* | nt | ? | nt
CCCC(=O)C1=C(O)C(C(=O)OC)C(C)(C)CC1=Nc1ccc(Br)cc1 (centres undefined) | -12% | 23µM* | -2% | ? | -9
Cc1ccc(C)c(N(C(=O)CCC(=O)Nc2cc(C)on2)C(C(=O)NC2CCCC2)c2ccco2)c1 (centres undefined) | 21% | 23µM* | 21% | 16µM* | -6
Cc1cccc(C)c1NC(=O)C1(C)CCC(=O)N1CCc1c[nH]c2ccccc12 (centres undefined) | 0% | -3% | 21% | -10% | 19
CCN1CCN(c2ccc(NC(=O)c3ccc4c(c3)[nH]c(=O)n4Cc3ccc(F)cc3)cc2)CC1 | -23% | 29µM* | -19% | 18µM* | 29
C=CCn1cc(/C=C/c2cc[n+](C)cc2)c2ccccc21 | ? | 0.58µM* | ? | 0.73µM* | -12
Cc1cccc(OCCC(=O)NO)c1 | -14% | 10µM* | ? | 10µM* | nt
Cc1cc(N2CCCC2)c(F)cc1/C=C\[N+](=O)[O-] | ? | ? | ? | 23µM* | -68*
CCCCCCCC(=O)C(C)C(=O)N(C)[C@H](Cc1ccc(OC)cc1)C(=O)N(C)[C@H](C(N)=O)C(C)C (some centres undefined) | -1% | 23µM* | 1% | ? | -7
CCOC(=O)[C@]12CCCC=C1N(Cc1ccc(Cl)cc1Cl)C(=O)[C@H](CC(=O)NCc1ccccc1)C2 | ? | ? | ? | ? | 0
CCCC(=O)Nc1nc2ccc(S(=O)(=O)N3CCCCC3)cc2s1 | 4.1µM* | 1.3µM* | ? | 1.3µM* | 30
CC(C)(C)n1nnnc1C(c1cc2ccccc2o1)N1CCCC1 (centres undefined) | 11% | -29% | 5% | -13% | 23
Cc1cccc2cc(C(c3nnnn3Cc3ccccc3)N3CCCc4ccccc43)c(=O)[nH]c12 (centres undefined) | -1% | 16µM* | 0% | 13µM* | 46
CN(C)c1ccc(/C(=N\O)c2ccccc2)cc1 | -14% | -17% | 2% | -8% | -11
SMILES | HT1080 IDH1KD tx | DT40 TDP1 no CPT | HT1080-NT tox | DT40 TDP1 CPT | IL1B secr inh
O=C(CNC(=S)N(Cc1ccccc1)Cc1ccccc1F)NCc1ccc(Cl)cc1 | ? | ? | ? | ? | -83*
NS(=O)(=O)c1cccc(NC(=O)CCSc2ccc(Cl)cc2)c1 | 27% | 12µM* | 14% | ? | 20
CN(C)Cc1nc2ccccc2c(=O)n1Cc1nc(-c2cccc([N+](=O)[O-])c2)cs1 | ? | 6.5µM* | -28% | 18µM* | -19
CN1C(=O)C(O)(CC(=O)c2ccccc2O)c2cc(Br)ccc21 (centres undefined) | 0% | 5.8µM* | 16µM* | 5.2µM* | 50
C=CCNC(=O)N[C@@H](Cc1ccccc1)C(=O)OC | 23% | -3% | 19% | 2% | -3
COc1ccc(-c2nc3cc(C)ccn3c2NC(=O)c2ccc(F)cc2)cc1 | nt | ? | nt | -7% | nt
O=C(CSc1nnc(N2CCCC2)n1-c1cccc(Cl)c1)N1CCN(c2ccccn2)CC1 | 5% | 21µM* | 11% | ? | -24
Cc1ccc(NC(=O)COc2ccc(/C=C3/SC(=Nc4ccccc4)N(Cc4cccnc4)C3=O)cc2)cc1 | 7% | 6.5µM* | 7% | 5.2µM* | -2
O=C(NC1CCCCC1)C(c1ccccc1F)n1c(=O)c(-c2cc3ccccc3[nH]2)nc2ccccc21 (centres undefined) | ? | 15µM* | -24% | ? | 65
COc1cc2c(c(OC)c1OC)-c1ccc(SC)c(=O)cc1C(NC(=O)C(F)(F)F)CC2 (centres undefined) | 0.0065µM* | 0.018µM* | 0.0092µM* | 0.092µM* | 45
Cc1ccc(N(CCCCN2C(=O)c3ccccc3C2=O)C(=O)c2cccc([N+](=O)[O-])c2)cc1 | -19% | 16µM* | -9% | ? | -29
O=S(=O)(NCC1CCCN(Cc2ccccc2)C1)c1cccc2cccnc12 (centres undefined) | -2% | -4% | -4% | -2% | ?
COc1ccccc1N1CCN(C(=O)CCNS(=O)(=O)c2ccc(Br)s2)CC1 | -8% | 18µM* | -10% | 23µM* | -6
Fc1cccc(-c2nnn3c2nc(NCc2ccc4c(c2)OCO4)c2ccccc23)c1 | nt | ? | nt | -7% | nt
CC(C)N(c1ccc(C=O)cc1)C(C)C | nt | -2% | nt | -29% | nt
COc1ccc(NC(=O)c2ccc(COc3ccc(C)cc3)o2)cc1 | 1% | ? | 0% | ? | 9
CC1Nc2nc(N(C)C)[nH]c(=O)c2NC1C (centres undefined) | 19% | ? | 19% | 26µM* | 31
CC1(C)CC(=O)C=C(c2ccc(I)cc2)C1 | -7% | ? | -4% | -9% | -74*
CCC(=O)c1c(NC(C)C)cc(C)oc1=O | 3% | 6% | 3% | 1% | -5
CCCCN(C(=O)c1cccc(S(=O)(=O)N(CC)c2ccccc2)c1)c1c(N)n(CCCC)c(=O)[nH]c1=O | -2% | 1% | 2% | -2% | -15
CC(O)(c1ccc(F)c(F)c1)c1nc(-c2cc(F)cc(F)c2)cs1 (centres undefined) | ? | 16µM* | ? | ? | 19

Screening results: PubChem BioAssay, National Center for Advancing Translational Sciences (NCATS)
